# Screening results deposited in PubChem by National Center for Advancing Translational Sciences (NCATS).
# HT1080-NT tox = kills 2HG-producing HT-1080-NT fibrosarcoma cells; AID 686970; Potency, µM (highest dose often 46.1 µM), without a hit: at the highest dose activity, negative = less viability, most hits filed as cytotoxic; 360,000 compounds, 1.6% hits; HT-1080-NT fibrosarcoma viability, CellTiter-Glo ATP luminescence, 48 h;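 further: NT is the 2HG producing partner of a matched IDH1 knockdown line; potency means the concentration at half of the fitted maximal effect; 0% = DMSO-treated cells and -100% = media-only wells without cells; nearly all actives have a fitted effect of over 55% in size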
#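 750 cells/well, RPMI + 5% FBS; 2 h settle, compound pin-transfer, 48 h at 37 degrees C. CellTiter-Glo 10 min RT, luminescence. Normalized to DMSO and media-only wells.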
# HT1080 IDH1KD tx = kills HT-1080 cells with IDH1 knockdown. 360,000 compounds, 2% hits. AID 686971. Potency, µM (titrated, usually from 46.1 µM), without a hit: at the top dose activity, negative = toxicity, hits mostly cytotoxic. HT-1080 IDH1 knockdown viability, ATP luminescence, 48 h;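 further: potency means the concentration at half of the fitted maximal effect; 0% = DMSO wells and -100% = cell-free medium wells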
#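 Knockdown cells (IDH1KD HT-1080) received compounds 2 h after plating at 750 cells/well and were kept 48 h at 37 °C in 5% FBS RPMI. A CellTiter-Glo luminescence read gave % activity for curve fitting.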
# DT40 TDP1 CPT = growth inhibition of DT40 Tdp1-/-;hTDP1 cells with camptothecin (screen for TDP1 inhibitors); chicken DT40 Tdp1-/-;hTDP1 cells + 20 nM CPT, ATP luminescence, 48 h; Potency, µM (highest dose often 46.2 µM), for inactives: at the top dose activity change, negative = growth inhibition, most hits filed as inhibitors; 420,000 compounds, 12% hits; AID 686979; further: potency means the concentration at half of the fitted maximal effect; nearly all actives have a fitted effect of over 55% in size
#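 Chicken DT40 Tdp1-/- cells stably complemented with human TDP1 were seeded at 400 cells/well in medium containing 20 nM camptothecin, exposed to pin-transferred compounds, and grown at 37 °C for at least 48 hr. Viability was read as ATP luminescence.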
# DT40 TDP1 no CPT = qHTS for Inhibitors of human tyrosyl-DNA phosphodiesterase 1 (TDP1): qHTS in cells in absence of CPT | DT40 Tdp1-/- hTDP1 cells, no CPT, ATP luminescence, 48 h | Potency, µM (titrated, usually from 46.2 µM), for inactives: top-dose activity change, negative = growth inhibition, actives largely listed as inhibitors | 420,000 compounds, 15% hits; further: potency means the concentration at half of the fitted maximal effect; nearly all actives have a fitted effect of over 55% in size
#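 Luminescent ATP content (CellTiter-Glo) served as the growth readout. Knockout chicken DT40 cells expressing human TDP1 were exposed to compounds without camptothecin for a minimum 48 hr at 37 °C.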
# 12-LOX inh = ALOX12 (human) lipoxygenase inhibition; Potency, µM (doses to about 108 µM), inactives show at the top dose activity change, negative = inhibition, actives largely listed as inhibitors; 580,000 compounds, 1.1% hits; purified 12hLO, xylenol orange hydroperoxide absorbance; AID 1671190; P18054; further: potency means the concentration at half of the fitted maximal effect
# Target sequence (P18054 whole entry, looked up): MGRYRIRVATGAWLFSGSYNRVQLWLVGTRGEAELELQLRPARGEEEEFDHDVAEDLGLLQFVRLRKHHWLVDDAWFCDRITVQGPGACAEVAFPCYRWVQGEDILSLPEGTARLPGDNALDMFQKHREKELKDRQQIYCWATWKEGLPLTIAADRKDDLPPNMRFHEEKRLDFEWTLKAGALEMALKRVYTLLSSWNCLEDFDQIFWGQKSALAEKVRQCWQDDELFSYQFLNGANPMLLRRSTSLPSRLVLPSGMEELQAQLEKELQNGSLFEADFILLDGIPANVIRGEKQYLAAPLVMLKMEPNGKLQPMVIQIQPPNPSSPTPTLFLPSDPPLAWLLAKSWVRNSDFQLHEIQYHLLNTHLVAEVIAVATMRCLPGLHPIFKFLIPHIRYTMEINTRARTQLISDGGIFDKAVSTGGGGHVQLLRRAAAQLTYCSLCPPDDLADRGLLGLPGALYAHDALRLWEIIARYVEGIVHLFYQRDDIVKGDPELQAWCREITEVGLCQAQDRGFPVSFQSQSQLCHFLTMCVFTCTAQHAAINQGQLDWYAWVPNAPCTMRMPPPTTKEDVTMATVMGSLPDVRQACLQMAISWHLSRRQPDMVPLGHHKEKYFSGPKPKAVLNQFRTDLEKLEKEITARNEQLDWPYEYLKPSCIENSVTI
#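 Purified human 12hLO (150 nM final) in 25 mM Hepes, 0.01% Triton X-100, pH 7.0 was preincubated 15 min at room temperature with compound. Then 40 uM arachidonic acid was added, 30 min. Hydroperoxide was read by Fe-XO absorbance ratio 573/405 nm.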
# IL-1B inflam inh = inhibitors of inflammasome signaling (IL-1 beta secretion); AID 743279; activity change, % at 57.5 µM; 360,000 compounds, 4.7% hits; THP-1 LPS/ATP IL-1B secretion, AlphaLISA, 16 h; hits give low values; in the data active means activity change below about -50%; inconclusive means mostly about -30% to -49%
#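 THP-1 cells pretreated 1 hr with compounds (up to 57.5 uM final), then stimulated with LPS (250 ng/mL final) plus ATP (1.25 mM final); secreted IL-1B measured by AlphaLISA after 16 hr, decreased signal indicating inhibition.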
# Starred values were filed as active, the others as inactive; u = inconclusive; x = no result shown. The full list was thinned out, with hits kept by preference. Unless noted, the call rests on the fitted dose curve; in most records, active means well fitted curve in the direction sought with a large enough effect; inconclusive means small, poorly fitted or top-dose-only effect, or another doubt; inactive means no such curve, though single readings can be large; an effect the other way counts as inactive or inconclusive. Unless noted, on the % scale 0 is the no-effect control and ±100 the full control effect.
SMILES,HT1080-NT tox,HT1080 IDH1KD tx,DT40 TDP1 CPT,DT40 TDP1 no CPT,12-LOX inh,IL-1B inflam inh
O=C(Nc1cc(Cl)ccc1Cl)c1cc(S(=O)(=O)NCCc2ccccc2)ccc1F,x,x,u,16µM*,-1%,x
C=CCNC(=S)N/N=C/c1ccc(C)c([N+](=O)[O-])c1,-2%,-3%,15µM*,6.5µM*,-4%,u
COc1ccccc1NC(=S)NCCC(c1ccccc1)c1ccccc1,-15%,-7%,u,u,35µM*,25
O=C(CCn1c(=S)[nH]c2cc3c(cc2c1=O)OCO3)N1CCc2ccccc2C1,x,x,x,x,10%,x
C=CCOc1cccc(CNc2cccc(C(=O)O)c2)c1,7%,0%,3%,-15%,13%,-3
O=C(O)C1OC(Oc2cc3oc(-c4ccccc4)cc(=O)c3c(O)c2O)C(O)C(O)C1O (configuration not stated),3%,9%,23µM*,u,-1%,1
Cc1cccc(CSc2nc3c(sc4ccccc43)c(=O)n2CCC(=O)NC(C)C)c1,x,x,4.6µM*,12µM*,-29%,x
CN=C(NC)NCc1ccc(C(=O)OC)cc1,x,x,x,x,25µM*,x
O=C(N/N=C/c1cc(Br)cc(Br)c1O)c1cccc(N2CCCC2=O)c1,-12%,-22%,5.2µM*,1.5µM*,0%,129
CN1CCc2nc3sc(C(=O)NCc4ccccc4)c(N)c3cc2C1,-4%,u,u,-27%,-18%,-8
COc1ccccc1C(=O)NNC(=O)c1ccccc1,-13%,-15%,-14%,4%,u,77
CC(O)(c1cccc(F)c1)c1nc(-c2cccc(C#N)c2)cs1 (configuration not stated),u,-5%,u,u,-24%,16
CC1(C)CC2(CC(c3cccs3)c3cc(Cl)c(O)cc3O2)NC(=S)N1 (configuration not stated),-4%,-22%,8.2µM*,7.3µM*,u,17
Cc1cccc(C(=O)NCCC(=O)N2CCN(CC(=O)Nc3cccc(C)c3C)CC2)c1,x,x,x,x,2%,x
CC12CCC(=O)N1C(C(=O)Nc1nc3ccc(F)cc3s1)CS2 (configuration not stated),0%,2%,-15%,10µM*,u,-10
CCc1ccc2oc(C(=O)Nc3cccnc3)c(C)c2c1,-13%,-15%,16µM*,23µM*,x,-4
Cc1cc(C)cc(NC(=O)C2CCCN(c3nnc(-n4c(C)ccc4C)s3)C2)c1 (configuration not stated),x,x,26µM*,u,-18%,x
COc1ccccc1N1CCN(C(c2ccc(Cl)cc2)c2nnc(-c3cccc(F)c3)o2)CC1 (configuration not stated),x,x,u,u,6%,x
COc1cccc(CNC(=O)C(C)n2ccc3cc(S(=O)(=O)N4CCCCCC4)ccc32)c1 (configuration not stated),-6%,-3%,5.2µM*,15µM*,-4%,-27
COc1ccc(C2C(C(=O)Nc3cccc(OC)c3)c3ccccc3C(=O)N2C)cc1 (configuration not stated),-3%,3%,6%,-1%,1%,18
Cc1cc(NC(=O)COC(=O)C2CSC3(C)CCC(=O)N23)ccc1Br (configuration not stated),0%,12%,u,-5%,0%,-18
O=C(Cn1nc2c(cc1=O)CCCC2)NC1CCCc2c1[nH]c1ccccc21 (configuration not stated),x,x,x,x,35µM*,x
